G9a block: G9a (human) methyltransferase inhibition; 350,000 compounds, 8.8% hits; Potency, µM (doses to about 102 µM), for the others: at the highest dose activity, negative = inhibition, actives largely listed as inhibitors; G9a H3K9 monomethylation, AlphaScreen, 2 h; AID 504332; note: % is set by controls: 0 for no effect and ±100 for the full control effect; nearly all actives have a fitted effect of over 75% in size
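G9a (20 nM) preincubated 15 min RT with compounds, then 500 nM biotinylated H3K9 peptide and 20 uM SAM added; 2 h RT reaction. Monomethyl-H3K9 product detected by AlphaScreen with anti-H3K9me1 antibody, streptavidin donor and anti-rabbit IgG acceptor beads.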
L3MBTL1 inh: L3MBTL1 (human) inhibition; AlphaScreen L3MBTL1–H3K9me1 peptide binding; AID 485360; Potency, µM (series often up to 57.1 µM), for inactives: at the top dose activity, negative = inhibition, hits mostly inhibitors; 230,000 compounds, 0.66% hits; Q9Y468; note: % is set by controls: 0 for no effect and ±100 for the full control effect; nearly all actives have a fitted effect of over 60% in size
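AlphaScreen proximity signal between nickel-chelate acceptor and streptavidin donor beads (final 10 ug/mL) reports binding of 50 nM L3MBTL1 to 75 nM biotin-H3 K9me1 peptide; complex incubated with compounds 30 min at room temperature; cefsulodin titration as control.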
BAZ2B inh: inhibitors of human BAZ2B bromodomain; Potency, µM (top dose mostly 114 µM), without a hit: at the highest dose activity change, negative = inhibition, actives largely listed as inhibitors; 360,000 compounds, 4.4% hits; AlphaScreen BAZ2B-H3K14Ac peptide displacement; Q9UIF8; note: % is set by controls: 0 for no effect and ±100 for the full control effect; nearly all actives have a fitted effect of over 60% in size
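AlphaScreen displacement of biotin-H3(5-23)K14Ac peptide (50 nM final) from BAZ2B (50 nM final) in PBS pH 7.4, 0.01% Tween-20; complex preformed 30 min RT, then compounds (top 110 uM) 30 min RT, beads 20 min dark.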
HP1b chromo inh: HP1-beta chromodomain-methylated histone interaction inhibition; AlphaScreen HP1-beta / biotin-H3K9me3 peptide binding; P83916; 390,000 compounds, 0.56% hits; AID 540317; Potency, µM (doses to about 114 µM), without a hit: at the top dose activity change, negative = inhibition, hits mostly inhibitors; note: nearly all actives have a fitted effect of over 70% in size
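AlphaScreen: HP1-beta (50 nM) preformed 30 min with biotin-H3(1-18)K9me3 peptide (50 nM) in PBS pH 7.4, 0.01% Tween-20. Compound added for 30 min at RT, then streptavidin donor/nickel chelate acceptor beads (10 ug/mL) for 30 min.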
Sfp PPTase inh: blocks B. subtilis Sfp PPTase activity; Q9F4F7; Biochemical Sfp PPTase activity, qHTS; 310,000 compounds, 3.5% hits; Potency, µM, inactives show largest response in the series, negative = inhibition, actives largely listed as inhibitors;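 note: the enzyme is Sfp with the accession as filed and its product quenches rhodamine fluorescence; 0% = enzyme reaction without inhibitor and -100% = no enzyme wells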
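Sfp 15 nM + cpd, 15 min RT; start w/ rhodamine-CoA 5 uM, BHQ-2-YbbR 12.5 uM (final); 50 mM Hepes pH 7.6, 10 mM MgCl2, 0.01% NP-40, 0.01% BSA; read 525/598 nm at 0 and 30 min.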
JMJD2A Tudor: inhibitors of human JMJD2A Tudor domain; Potency, µM (titrated, usually from 114 µM), inactives show at the highest dose activity change, negative = inhibition, actives largely listed as inhibitors; AlphaScreen JMJD2A-Tudor / H3K4me3 peptide binding; 390,000 compounds, 4.4% hits; note: % is set by controls: 0 for no effect and ±100 for the full control effect; nearly all actives have a fitted effect of over 50% in size
Target sequence (O75164 whole entry, looked up, the tested form may be a part): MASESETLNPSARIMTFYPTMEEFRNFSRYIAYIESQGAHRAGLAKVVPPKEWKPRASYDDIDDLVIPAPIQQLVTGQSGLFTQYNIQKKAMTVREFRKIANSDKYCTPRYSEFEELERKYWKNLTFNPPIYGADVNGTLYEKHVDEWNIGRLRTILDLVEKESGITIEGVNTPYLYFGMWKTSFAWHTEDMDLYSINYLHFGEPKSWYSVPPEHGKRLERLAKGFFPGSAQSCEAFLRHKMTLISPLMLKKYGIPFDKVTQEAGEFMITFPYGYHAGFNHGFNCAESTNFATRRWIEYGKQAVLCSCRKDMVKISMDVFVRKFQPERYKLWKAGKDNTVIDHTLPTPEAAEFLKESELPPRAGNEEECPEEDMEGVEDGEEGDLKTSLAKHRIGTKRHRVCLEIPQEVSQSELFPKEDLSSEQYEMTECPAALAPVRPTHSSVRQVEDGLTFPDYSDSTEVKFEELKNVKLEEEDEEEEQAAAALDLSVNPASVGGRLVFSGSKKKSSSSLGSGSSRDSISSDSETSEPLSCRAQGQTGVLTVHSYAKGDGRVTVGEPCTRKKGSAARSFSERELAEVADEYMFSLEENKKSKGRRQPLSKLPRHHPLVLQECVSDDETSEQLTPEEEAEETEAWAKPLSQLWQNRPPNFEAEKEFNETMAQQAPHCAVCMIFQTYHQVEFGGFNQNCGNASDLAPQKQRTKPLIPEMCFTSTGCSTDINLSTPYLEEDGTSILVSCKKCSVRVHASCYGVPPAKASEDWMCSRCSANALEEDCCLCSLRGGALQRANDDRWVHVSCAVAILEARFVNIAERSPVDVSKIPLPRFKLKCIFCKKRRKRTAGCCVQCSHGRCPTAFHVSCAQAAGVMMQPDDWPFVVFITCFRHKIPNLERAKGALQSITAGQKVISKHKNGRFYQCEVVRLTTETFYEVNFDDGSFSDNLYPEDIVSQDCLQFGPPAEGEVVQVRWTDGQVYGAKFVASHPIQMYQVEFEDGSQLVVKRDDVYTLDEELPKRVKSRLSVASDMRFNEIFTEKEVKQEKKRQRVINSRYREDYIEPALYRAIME
* hit, by the source's call; ? = inconclusive; · = no result shown; ! = not active in a repeat; [ ] = dose if it differs, or a comment. Hits are enriched below; roughly 12% of the tested compounds scored in any of these assays. Calls come from the whole dose curve; as a rule, active = well fitted curve in the direction sought with a large enough effect; inconclusive = small, poorly fitted or top-dose-only effect, or another doubt; inactive = no such curve, though single readings can be large; an effect the other way counts as inactive or inconclusive. Potency is the fitted concentration of half-maximal effect.

SMILES	G9a block	L3MBTL1 inh	BAZ2B inh	HP1b chromo inh	Sfp PPTase inh	JMJD2A Tudor
Cn1c(=O)c(C(=O)COC(=O)c2cc(-c3ccco3)nc3ccccc23)c(N)n(Cc2ccccc2)c1=O	8.91µM*	?	44.7µM*	·	31.6µM*	·
N[C@@H](Cc1c[nH]c2ccccc12)C(=O)O	8.44µM*!	·	50.1µM*	·	?	·
O=C1C=C(c2ccccc2)CC(c2cccs2)C1n1cnc([N+](=O)[O-])c1 (stereo not drawn)	44.7µM*	-0.1%	-36.2%	?	-15.2%	-12.8%
CCCCn1c(C23CC4CC(CC(C4)C2)C3)n[nH]c1=S	·	-9.7%	-34.0%	-10.4%	-14.8%	31.6µM*
O=C(Cn1c(-c2cscn2)nc2ccccc21)Nc1ccc2ccccc2c1	-8.3%[12.7 µM]	-14.0%	-27.9%	13.8%	-23.1%	?
CCOc1ccc(C(c2c(O)nc(SC)[nH]c2=O)c2c(O)nc(SC)[nH]c2=O)cc1	·	·	·	32.2%	·	-20.8%
CCC(C)/C=C/C1=CC2=C(Cl)C(=O)C3(C)OC(=O)C(C(=O)C(C)C(C)O)C3C2=CO1 (stereo not drawn)	?	-19.5%	?	3.0%	31.6µM*	-34.7%
COc1ccc(CNC(=O)COC(=O)CCCOc2ccc(Cl)cc2Cl)cc1	0.4%	5.4%	-2.3%	42.0%	1.5%	18.8%
CCN1CCN(c2ccc(S(=O)(=O)N3CCCCC3)cc2NC(=O)c2cccc(C(F)(F)F)c2)CC1	12.6µM*	-8.1%	-9.5%	-11.4%	·	-34.5%
COc1ccc(N/N=C(\C#N)C(=N)N2CCOCC2)cc1	28.2µM*	·	-30.9%	12.0%	-8.2%	-30.6%
Cc1n[nH]c(=O)c2c(NC(=O)COC(=O)COc3cccc(Br)c3)oc(C)c12	17.8µM*	14.0%	0.5%	54.8%	·	-12.8%
O=C(CSc1ncccn1)N1CCCCCC1	·	0.6%	·	41.9%	·	0.0%
O=C(CN1CCN(c2ncccn2)CC1)NCCC1=CCCCC1	?	-2.7%	50.1µM*	?	?	3.16µM*
COc1cc2c(cc1NC(=O)COc1ccc(Br)cc1C)oc1ccccc12	26.4%[59 µM]	·	4.6%	27.7%	·	-16.2%
Cc1ccc(NC(=O)c2cc(=O)n(Cc3ccccc3)c(=O)[nH]2)cc1C	1.2%	·	-29.3%	-10.1%	-19.6%	10µM*
Cc1cccc(N(C)c2nc3ccc(C)cc3n3cnnc23)c1	-2.4%[59 µM]	·	1.9%	31.8%	·	1.1%
COc1ccc(C2CC(=O)c3cc(-c4nc(-c5cccc([N+](=O)[O-])c5)cs4)c(=O)n(-c4cc(C)cc(C)c4)c3C2)cc1 (stereo not drawn)	-37.0%[59 µM]	·	-10.5%	18.3%	·	-9.6%
S=C(c1ccc(-c2ccc(Cl)cc2Cl)o1)N1CCCC1	·	18.9%	-14.0%	?	14.1µM*	50.1µM*
CCCS(=O)(=O)Nc1ccc(Nc2c3ccccc3nc3ccccc23)c(OC)c1	·	·	·	?	·	39.8µM*
COc1ccc(/C=C2\SC(=N)N(c3nccs3)C2=O)cc1OC	-16.6%	15.4%	0.1%	8.6%	14.4%	?
COc1ccc(/C=C2\CCCc3c2nc2ccccc2c3C(=O)O)cc1OC	28.2µM*	?	-22.4%	·	35.5µM*	·
Cc1cc(C)c(C(=O)OCC(=O)NC(=O)c2ccccc2)c(C)c1	6.7%	12.7%	-1.3%	31.0%	·	-8.9%
Cc1[nH]n(-c2ccccc2)c(=O)c1-c1cccc(Cl)c1	-15.6%[0.0925 µM]	11.8%	?	7.9%	6.2%	-10.4%
O=S(=O)(Nc1cccc(-c2ccc(N3CCCCCC3)nn2)c1)c1cccc(F)c1	31.6µM*!	·	-20.0%[57.1 µM]	18.0%	10.9%	-26.1%
Cc1cc(Oc2ccccc2)nc(-c2ccccc2O)n1	127.8%[59 µM]	33.4%	73.8%	166.7%	-15.5%	119.4%
SMILES	G9a block	L3MBTL1 inh	BAZ2B inh	HP1b chromo inh	Sfp PPTase inh	JMJD2A Tudor
COC(=O)c1ccccc1NC(=O)CSc1nnc2cc(C)c3cc(C)cc(C)c3n12	-34.4%[59 µM]	·	-21.3%	0.7%	·	-28.1%
O=c1cnc2cnc(N3CCNCC3)nc2n1CCc1ccccc1	-26.9%[12.7 µM]	·	·	·	4.6%	·
CC(=O)N1C2(C=CC1(C)C(=O)NCCN1CCOCC1)CCCCC2 (stereo not drawn)	·	·	·	·	20.5%	·
Cc1cccc(CNC(=O)c2cnc3sc(N4CCCCCC4)nn3c2=O)c1	20.4%[59 µM]	·	-7.6%	-6.2%	·	?
COc1ccc(NC(=O)C2CCN(S(=O)(=O)c3cc(-c4noc(C)n4)ccc3C)CC2)cc1	-0.6%[59 µM]	·	?	-10.7%	·	-30.3%
Cc1noc(C)c1COc1ccccc1C(=O)N(C)CC(=O)Nc1ccc(Cl)c(Cl)c1	22.1%[2.33 µM]	1.7%	7.7%	13.9%	·	-4.8%
COC(=O)c1cc(NC(=O)CCc2c(C)nc3nc(C)nn3c2C)cc(C(=O)OC)c1	11.2%[59 µM]	·	-7.6%	40.0%	·	5.7%
CCOC(=O)C1=C(CS(=O)(=O)c2ccc(C(C)(C)C)cc2)NC(=O)NC1c1cccc(OC)c1 (stereo not drawn)	?	·	-0.4%	30.4%	·	-16.0%
CCNC(=O)c1ccc(C2SCC(=O)N2Cc2ccco2)cc1 (stereo not drawn)	13.8%[0.501 µM]	2.6%	-6.9%	24.4%	-11.7%	2.0%
COc1cc(NS(=O)(=O)c2ccc(Nc3nc(-c4ccccn4)cs3)cc2)nc(OC)n1	-33.9%	-12.2%	?	2.6%	0.6%	?
COc1ccc(-c2cc(C(=O)OCC(=O)c3cccc(OC)c3)c3cccc(Cl)c3n2)cc1	26.1%[59 µM]	·	21.9%	59.2%	·	15.2%
Cc1cc(C)c(/C=C/c2onc(C)c2S(=O)(=O)N2CCC(C(=O)NCc3ccccc3Cl)CC2)c(C)c1	2.1%[59 µM]	·	-14.3%	13.2%[57 µM]	·	-13.4%
S=c1[nH]nc2nnc3ccccc3n12	3.16µM*	0.9%	?	-4.5%	56.2µM*	-18.9%
Cn1c(=O)c2nc3ccc(NC(=O)C(F)(F)F)cc3nc2n(C)c1=O	5.1%[59 µM]	·	-1.0%	37.2%	·	3.1%
CCc1nn(CC(=O)NCc2ccccc2)c(=O)c2cccn12	?	·	?	8.7%	·	?
COc1ccc(-c2ccc(CCC(=O)O)n2-c2ccccc2C(F)(F)F)cc1	?	·	?	18.0%	·	?
Cc1nc(SCC(=O)NCc2ccco2)c2c(C)c(C)sc2n1	-1.2%[12.7 µM]	-3.9%	-2.3%	32.4%	1.7%	-24.4%[57.1 µM]
Cc1ccc(CC2CC(=O)N(Cc3ccco3)C2=O)cc1 (stereo not drawn)	39.8µM*	-3.7%	3.1%	4.2%	35.5µM*	-24.6%

Compound activity deposited in PubChem by National Center for Advancing Translational Sciences (NCATS).
